LmPK inh: qHTS Assay for Inhibitors of Leishmania Mexicana Pyruvate Kinase (LmPK); Q27686; purified LmPK, Kinase-Glo ATP luminescence, 1 h; Potency, µM (titrated, usually from 57.5 µM), for inactives: at the highest dose activity change, negative = inhibition, most hits filed as inhibitors; 0.37% of 290,000 active; active = well fitted curve in the direction sought with a large enough effect; inconclusive = small, poorly fitted or top-dose-only effect, or another doubt; inactive = no such curve, though single readings can be large; an effect the other way counts as inactive or inconclusive; also: potency is read from the fitted curve at half-maximal effect; % is scaled to controls: 0 for no effect and ±100 for the full control effect
Target sequence (Q27686 whole entry, looked up): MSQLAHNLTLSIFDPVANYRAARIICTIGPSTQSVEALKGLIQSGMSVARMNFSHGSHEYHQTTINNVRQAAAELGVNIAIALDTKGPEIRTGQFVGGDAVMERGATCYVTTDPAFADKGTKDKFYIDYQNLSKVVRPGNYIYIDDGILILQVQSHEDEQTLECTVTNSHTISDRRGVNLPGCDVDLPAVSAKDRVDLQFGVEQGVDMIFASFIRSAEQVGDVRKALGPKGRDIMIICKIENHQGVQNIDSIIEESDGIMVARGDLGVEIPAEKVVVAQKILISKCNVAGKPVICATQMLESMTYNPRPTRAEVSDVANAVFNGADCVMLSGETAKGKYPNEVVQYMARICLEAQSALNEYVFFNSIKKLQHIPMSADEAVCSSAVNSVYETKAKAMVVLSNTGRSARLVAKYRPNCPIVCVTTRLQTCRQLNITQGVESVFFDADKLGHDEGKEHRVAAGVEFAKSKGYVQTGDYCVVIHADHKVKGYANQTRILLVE
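qHTS format; LmPK 0.1 nM; substrates PEP 0.5 mM and ADP 0.1 mM. One-hour room-temperature incubation, then coupled luciferase luminescence; 0.5 nM enzyme wells mark activation.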
SARS PLP yeast: qHTS of Yeast-based Assay for SARS-CoV PLP; S. cerevisiae expressing SARS-CoV PLpro, growth rescue; 0.19% of 330,000 active; Potency, µM (doses to about 32.9 µM), inactives show at the top dose activity, positive = growth rescue, actives largely listed as activators; also: potency is read from the fitted curve at half-maximal effect; 0% is about no effect; nearly all actives have a fitted effect of over 55% in size
Cycloheximide cs: Cycloheximide Counterscreen for Small Molecule Inhibitors of Shiga Toxin; 12% of 300,000 active; cell reporter, cycloheximide protein synthesis inhibition counterscreen; max response, %; in the data active = max response mostly above about 13%, no sharp cut-off; inactive = mostly below about 14%; also: read at 38.3 µM for the half of the compounds with a filed dose; 0% is about no effect
Shiga toxin inh: A qHTS for Small Molecule Inhibitors of Shiga Toxin | Vero cells, Shiga toxin protein synthesis inhibition reporter | inhibition, % at 38.7 µM | 9.2% of 290,000 active | AID 2315, 2010; in the data active = inhibition mostly above about 28%, no sharp cut-off; inactive = mostly below about 43%; also: 0% is about no effect
NS1 function inh: qHTS Assay for Inhibitors of Influenza NS1 Protein Function; Potency, µM (top dose mostly 46.1 µM), for inactives: at the top dose activity, positive = more growth; 0.4% of 270,000 active; also: potency is read from the fitted curve at half-maximal effect; actives are rising curves; nearly all actives have a fitted effect of over 50% in size
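S. cerevisiae expressing influenza A NS1, grown in glucose, washed, then diluted 1:100 into pH 6.0 -URA galactose medium with 23 nl compound. Growth recovery read as OD600; NS1-free strain serves as control.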
Tb PYK inh: qHTS of Trypanosoma Brucei Inhibitors; TbPYK enzyme, Kinase-Glo Plus ATP luminescence, 45 min; Potency, µM (top dose mostly 76.8 µM), for inactives: at the highest dose activity, negative = inhibition, hits mostly inhibitors; 0.12% of 410,000 active; active = well fitted curve in the direction sought with a large enough effect; inconclusive = small, poorly fitted or top-dose-only effect, or another doubt; inactive = no such curve, though single readings can be large; an effect the other way counts as inactive or inconclusive; also: potency is read from the fitted curve at half-maximal effect; % is scaled to controls: 0 for no effect and ±100 for the full control effect; nearly all actives have a fitted effect of over 50% in size
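Assay buffer: 50 mM TEA pH 7.2, 100 mM KCl, 10 mM MgCl2, 0.05% BSA, 0.01% Tween-20. Pyruvate kinase from T. brucei plus substrate met compound, then ADP (130 uM final). Luminescence was read post 45 min RT.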
Starred values were filed as active, the others as inactive; ? = inconclusive; . = no result given; [ ] = remark or other dose. The full list was thinned out, with hits kept by preference. Unless noted, calls follow the shape of the full dose curve.

SMILES	LmPK inh	SARS PLP yeast	Cycloheximide cs	Shiga toxin inh	NS1 function inh	Tb PYK inh
O=C1C(=O)N(c2nccs2)C(c2ccccc2F)/C1=C(\O)c1ccc2c(c1)OCCO2 (centres undefined)	9%	2%	32*	33	13%	0%
COc1ccc2cc3cc(C(=O)NC(C)C)oc3nc2c1	-7%	-17%	48*	75*	-15%	-2%
COc1ccc([C@H]2CC(=O)C=C(c3ccc(Cl)c(F)c3)C2)cc1	.	-5%	.	.	.	-2%
COc1ccc(C2=NN(C(=O)c3cccs3)C(c3ccc(OC)cc3)C2)cc1 (centres undefined)	7%	-2%	13*	22	-3%	0%
O=C(Nc1cccc(-c2cnc3ccccc3n2)c1)c1cccc(NC(=O)c2ccco2)c1	4%	4%	43*	46*	10%	0%
COc1ccc(NC(=O)CS(=O)CC(=O)Nc2ccc(OC)c(OC)c2)cc1 (centres undefined)	1%	0%	1	3	-6%	0%
COc1ccc2c(c1)O[C@H](c1ccc3c(c1)OCO3)[C@@H](O)C2=O	0%	-4%	38*	58*	-3%	-2%
O=S(=O)(Nc1ccc2oc(-c3ccccc3)nc2c1)c1ccccc1	2%	-31%	31*	51	-64%	2%
CCOC(=O)c1cccc(NC(=O)CN2C(=O)c3ccccc3Sc3ncccc32)c1	.	.	.	.	.	5%
COC(=O)c1cccc2nc3c(C(C)O)cccc3nc12 (centres undefined)	-6%	1%	8.1*	22	-9%	-1%
O=C1CCCN1CC(=O)N1CCCC(Nc2cccc(F)c2)C1 (centres undefined)	1%	?	4	5	2%	3%
O=C(NNC(=S)Nc1ccc(F)c(Cl)c1)C1CC1	2%	0%	0	-7	3%	-26%
CCCCOc1ccc(C(=O)NCCc2cccs2)cc1	-15%	-6%	43*	123*	.	.
CC(C)(C)C1CCc2c(sc3c2C(=O)NC(c2ccco2)N3)C1 (centres undefined)	2%	-19%	34*	74*	-44%	?
Cc1ccc(C)c(COC(=O)CCN=C2NS(=O)(=O)c3ccccc32)c1	.	-3%	.	.	.	-3%
CCCCCOc1ccccc1CN1C(=O)C(=O)c2cc(C)ccc21	.	.	.	.	.	0%
COc1ccc(C2=NN(C(=O)CN3CCOCC3)C(c3nc4ccccc4[nH]3)C2)cc1 (centres undefined)	-9%	-4%	56*	105*	.	4%
Cn1cc(Br)c(C(=O)NNC(=O)c2ccc(Cl)cc2)n1	-7%	-5%	39*	35	-8%	-1%
Cc1ccc(-c2nnc(CCC(=O)NCC3C4CC5CC(C4)CC3C5)o2)s1 (centres undefined)	4%	-1%	52*	103*	-5%	-1%
CC1(C(=O)NCC2CC2)Cc2c(-c3ccccc3)ccnc2O1 (centres undefined)	.	.	.	.	.	-7%
O=c1c2ccccc2oc2cc(NCCCn3ccnc3)ccc12	-1%	-12%	24*	24*	2%	0%
CCOc1ccc(CNC(=O)c2oc3c(c2C)-c2nn(Cc4cccc(Cl)c4)cc2CC3)cc1	.	.	.	.	.	0%
COc1ccc(Nc2nc(-c3c[nH]c4ccccc34)cs2)cc1	-1%	-27%	32*	67	19%	-12%
CCN(CCCCOC(=O)c1ccc(OC)c(OC)c1)[C@@H](C)Cc1ccc(OC)cc1	.	.	.	.	.	1%[33.2 µM]
COc1ccc(-c2nnc(-c3ccccc3O)o2)cc1	-11%	0%	45*	63*	-4%	-7%
SMILES	LmPK inh	SARS PLP yeast	Cycloheximide cs	Shiga toxin inh	NS1 function inh	Tb PYK inh
C/C(=N\N1CCN(C)CC1)c1ccc(Cl)c(Cl)c1	0%	0%	6	41	.	-4%
N#C/C(=C/c1ccc(-c2cc(C(=O)O)cc(C(=O)O)c2)o1)c1nc2ccccc2s1	12%	0%	8	-1	.	.
O=C(NNC(=O)c1ccccc1Cl)c1ccco1	-6%	0%	17*	42	4%	8%
COc1ccc(C(=O)NCCn2cc(SCC(=O)NCCc3ccc(OC)c(OC)c3)c3ccccc32)cc1	.	.	.	.	.	-2%
CCN1CCN(C(=O)CCc2nnc(CCc3ccccc3OC)o2)[C@@H](C)C1=O	-6%	-3%	-3	25	1%	-3%
NC(=O)CSc1nnc(-c2ccc3c(c2)OCO3)o1	-30%	0%	28*	75*	.	7%
CC(=O)c1ccc(N2CCN(C(=O)c3ccco3)C(C)C2)c(F)c1 (centres undefined)	4%	-3%	-1	-3	-2%	-3%
O=C(COC(=O)c1ccc(O)cc1O)N=c1sccn1Cc1ccccc1Cl	.	-2%	.	.	.	7%
Cc1ccc(C)c(-n2c(-c3ccncc3)n[nH]c2=S)c1	20µM*	0%	-3	15	1%	?
Cc1ccc(-n2ncc(C(=O)NCCN3CCC(Cc4ccccc4)CC3)c2C2CCN(C(=O)OC(C)(C)C)CC2)cc1	.	.	.	.	.	-1%[15.4 µM]
O=C(CNCc1cccs1)Nc1ccc(N2CCCCCC2)cc1	-5%	2%	27*	60*	13%	5%
CCOC(=O)c1oc2cc(O)c(CC)cc2c(=O)c1-c1ccc2c(c1)OCCO2	7%	-1%	-4	-4	-23%	-2%
O=C(/C=C/c1ccccc1Cl)Nc1ccccc1	14µM*	-6%	37*	60*	-63%	-9%
CC1(C)CC(=O)c2sc(NC(=O)c3ccc4ncsc4c3)nc2C1	-7%	-6%	24*	62*	0%	?
COc1ccccc1-c1c(C(F)(F)F)oc2cc(OC(=O)c3ccccc3[N+](=O)[O-])ccc2c1=O	4%	-32%	7	24	-7%	3%
NCC(=O)NCC(=O)OCc1ccccc1	9%	1%	-5	-2	.	-12%
COc1cc(-c2noc(-c3cccs3)n2)cc(OC)c1OC	1%	14%	-1	-1	-13%	-12%
O=C(Nc1nnc(Cc2ccccc2)s1)c1ccccc1	1%	19%	17*	39*	12%	9%
CC1CCC(NC(=O)c2ccc(/C=C3\Oc4ccccc4N(C)C3=O)cc2)CC1 (centres undefined)	1%	10%	25*	42	2%	.
COC(=O)CSc1nnc(-c2ccc(OC)cc2OC)o1	-8%	-13%	-1	0	-7%	-15%
O=C(Nc1ccc(N2CCN(C(=O)c3ccco3)CC2)c(Cl)c1)c1cc2ccccc2o1	1%	-13%	23*	52	-65%	1%
CCOc1ccc(N=Nc2ccc(N)cc2N)cc1	.	.	.	.	.	-10%
CCOc1cccc(C(=O)Nc2nccs2)c1	-5%	-56%	30*	69*	3%	1%
COc1ccccc1N1CCN(C(=O)c2cc(-c3ccc(F)cc3)on2)CC1	14%	-3%	-4	4	-4%	2%
CCn1c2ccccc2c2cc(NC(=O)COC(=O)c3ccc(NC(=O)CC#N)cc3)ccc21	.	-1%	.	.	.	0%
